The values that follow are results of earlier work, collected in PubChem BioAssay AID977608.

Structures are written as SMILES. The campaign covered roughly 4,300 compounds. About 4,300 (100%) were called active. Cut-off not given; nearly all actives show IC50 up to about 1400 µM. The set was probably picked from earlier hits. The list shows a part of the results. *1 amine or outer side, *2 acyl side, *3 side chain or, on linkers, in order; H or OH if unused. Where a SMILES comes first, the peptide text is derived from it. Square brackets hold non-standard residues; d marks the D form. Residues, ends and D or L forms follow the SMILES beside them. Side-chain parts run from the residue outwards. Peptide text beside a SMILES is read from it. [ ]: non-standard residue; d: D form. The star is where a group is joined. N(2S-NH-3-Ph-propyl)Phe = O=C([C@H](Cc1ccccc1)N(C[C@H](Cc1ccccc1)N[*:3])[*:1])[*:2]; Orn(CH(NH2)2) = NC(N)NCCC[C@H](N)C(=O)O; X1 = CC(N)NCCC[C@H](N)C(=O)*; Nle = CCCC[C@H](N)C(=O)O

A short description of this data set: literature IC50 values for PDB complexes, PDB-derived complexes (AID 977608). The note with it: PDB protein-ligand complexes.
Where [1] appears, read: protein: metallodependent class II fructose-1,6-bisphosphate aldolase (FBA-tb), PDB entry 4a22 unless noted.

What is called IC50 is the concentration that inhibits the measured activity by half. For `COCCN/C=C1/C(=O)N(C)c2ccc(C(F)(F)F)cc2N(c2ccccc2)C1=O`, under setting [1], the concentration for half-maximal inhibition (IC50) is 890 nM [protein: HIV-1 capsid protein (N-terminal domain), PDB entry 4inb] (active). For the compound `C[N+](C)(C)CCCP(O)O`, the IC50 under setting [1] was 520 nM [protein: human gamma-butyrobetaine hydroxylase, PDB entry 4bgk] (active). Turning to `O=C(O)c1ccc2cccc(O)c2n1`, the IC50 under setting [1] was 10000 nM [protein: M. tuberculosis's class IIa fructose 1,6-bisphosphate aldolase, MtFBA, PDB entry 4lv4] (active). With `c1csc(-c2cc(CNC34CC5CC(CC(C5)C3)C4)no2)c1`, the IC50 under setting [1] was 16000 nM [protein: Membrane ion channel M2, PDB entry 2ly0] (active). For the compound `COCN1CCC(C(N)=O)CC1`, the IC50 under setting [1] was 300000 nM [protein: ACETYLCHOLINESTERASE, PDB entry 3zlv] (active). Regarding `Cc1cc(S(=O)(=O)N(Cc2cccc(N)c2)[C@H](C)C(=O)NO)ccc1F`, the IC50 under setting [1] is 30000 nM [PDB entry 4pku] (active). On to `Cc1cc(S(=O)(=O)N(Cc2ccc(CN)cc2)[C@H](C)C(=O)NO)ccc1F`, for which the half-inhibitory concentration (IC50) under setting [1] was 5600 nM [PDB entry 4pkv] (active).

`Cc1cc(S(=O)(=O)N(Cc2ccc([N+](=O)[O-])cc2)[C@H](C)C(=O)NO)ccc1F`: the IC50 under setting [1] was 14900 nM [PDB entry 4pkt] (active). For `Cc1cc(S(=O)(=O)N(Cc2ccccc2)[C@H](C)C(=O)NO)ccc1F`, the IC50 under setting [1] is 15200 nM [PDB entry 4pkr] (active). With `Cc1cc(S(=O)(=O)N(Cc2cccnc2)[C@H](C)C(=O)NO)ccc1F`, the half-maximal inhibitory concentration (IC50) under setting [1] was 15200 nM [PDB entry 4pks] (active). Turning to `FC(F)(F)c1nc2ccccc2[nH]1`, under setting [1], the IC50 was 138 µM [protein: 3-OXOACYL-[ACYL-CARRIER-PROTEIN] REDUCTASE FABG, PDB entry 4bnt] (active). On to `CCOC(=O)CC[C@H](C[C@@H]1CCNC1=O)NC(=O)[C@@H](CC(=O)[C@@H](NC(=O)c1cc(C)on1)C(C)C)Cc1ccc(F)cc1`, for which the IC50 under setting [1] was 1670 nM [protein: 3C proteinase, PDB entry 4ght] (active). As for `O=C(CO[P+](O)(O)O)N(O)CCCCO[P+](O)(O)O`, the IC50 under setting [1] is 3.2 nM (active). Consider `CCC(CC)O[C@@H]1CC(C(=O)O)C[C@H](N)[C@H]1NC(C)=O` (stereo not given in full), for which the 50% inhibitory concentration (IC50) under setting [1] is 0.5 nM [protein: Neuraminidase, PDB entry 4hzx] (active). As for `CCC(CC)O[C@@H]1C[C@H](C(=O)O)C[C@H](N)[C@H]1NC(C)=O`, the half-inhibitory concentration (IC50) (protein: Neuraminidase7, PDB entry 4qn7) is 0.84 nM (active) and the IC50 (protein: Neuraminidase, PDB entry 4mww) is 215000 nM (active). In the case of `CCC(CC)O[C@@H]1CC(C(=O)O)=C[C@H](N)[C@@H]1NC(C)=O`, the IC50 under setting [1] is 0.9 nM [protein: Influenza Neuraminidase H3N8, PDB entry 4m3m] (active). For `CCC(CC)O[C@@H]1C[C@@H](C(=O)O)C[C@H](N)[C@H]1NC(C)=O`, under setting [1], the IC50 was 0.79 nM [protein: Neuraminidase, PDB entry 4mwq] (active).

On to `Nc1c2c(nc3cc(Cl)ccc13)C[C@H]1C=C(CCCCn3cc(CO)nn3)C[C@@H]2C1`, for which, under setting [1], the 50% inhibitory concentration (IC50) is 0.43 nM [protein: ACETYLCHOLINESTERASE, PDB entry 4a16] (active). Regarding `Nc1c2c(nc3cc(Cl)ccc13)C[C@H]1C=C(CCO)C[C@@H]2C1`, the IC50 under setting [1] is 1.1 nM [protein: ACETYLCHOLINESTERASE, PDB entry 4bdt] (active). For the compound `O=C(O)Cc1cc(=O)oc2c(O)c(O)ccc12`, the 50% inhibitory concentration (IC50) under setting [1] was 4800 nM [protein: Reverse transcriptase/ribonuclease H RT RNase H, PDB entry 4qag] (active). As to `CC[C@H](C)[C@H]1NC(=O)[C@@H](NC(=O)[C@H](C)[C@H](O)C(C)C)[C@@H](C)OC(=O)[C@@H]2COC(=O)CNC(=O)/C=C/[C@]3(CO3)[C@@H](C)Oc3ccc(cc3)[C@H](NC1=O)C(=O)N(C)[C@@H](Cc1ccccc1)C(=O)N[C@H]([C@@H](C)O)C(=O)N2`, under setting [1], the concentration for half-maximal inhibition (IC50) was 200 nM [protein: Escherichia coli RNA polymerase, PDB entry 4mex] (active). For `C[C@H](N)C(=O)N[C@@H](C)C(=O)N[C@@H](C)C(=O)O`, under setting [1], the IC50 was 340000 nM [protein: DI-OR TRIPEPTIDE\:H+ SYMPORTER, PDB entry 4d2d] (active). As to `C[C@@]1(O)CCN2C(=O)CCc3cccc1c32`, under setting [1], the concentration for half-maximal inhibition (IC50) is 198000 nM [protein: DUAL SPECIFICITY MITOGEN-ACTIVATED PROTEIN KINASE KINASE 1, PDB entry 3zlw] (active). Turning to `Oc1cc(Cl)ccc1Oc1ccc(Cl)cc1Cl`, the half-inhibitory concentration (IC50) under setting [1] is 54.7 µM [protein: Enoyl-[acyl-carrier-protein] reductase hERG, PDB entry 4w9n] (active). `Nc1nc2nc(C(=O)NCCNC(=O)O)cnc2c(=O)[nH]1`: the 50% inhibitory concentration (IC50) under setting [1] was 28000 nM [PDB entry 4mx5] (active). In the case of `Nc1nc2nc(C(=O)NCCNC(=O)Nc3ccccc3)cnc2c(=O)[nH]1`, the IC50 under setting [1] was 209000 nM [PDB entry 4mx1] (active). `NCCCCC[C@@H](C[SeH5])C(=O)O`: the IC50 under setting [1] was 2 nM [protein: Carboxypeptidase B, PDB entry 3wc5] (active). As to `CCCC[C@H](NC(=O)[C@H](C)NC(=O)[C@H](CCC(=O)O)NC(=O)[C@H](Cc1ccccc1)NC[C@H](Cc1ccccc1)NC(=O)[C@@H](NC(=O)[C@@H](N)CCCNC(C)N)C(C)C)C(=O)O` (stereo partly drawn) (H-[N(2S-NH-3-Ph-propyl)Phe]([Val-X1])EA[Nle]-OH), the concentration for half-maximal inhibition (IC50) under setting [1] was 142 nM [protein: HIV-1 PROTEASE (Q7K, L10I, D25N, M36V, M46L, I54V, I62V, L63P, A71V, V82T, I84V, L90M mutation), PDB entry 4gye] (active). `Nc1ncnc2c1ncn2[C@@H]1O[C@H](CO[P+](=O)O[C@@H]2[C@H](O)[C@@H](CO[P+](O)(O)O[C@@H]3[C@H](O)[C@@H](CO[P+](O)(O)O)O[C@H]3n3cnc4c(N)ncnc43)O[C@H]2n2cnc3c(N)ncnc32)[C@@H](O)[C@H]1O` (stereo not given in full): the IC50 under setting [1] is 13 nM [protein: interferon-induced endoribonuclease, ribonuclease L, PDB entry 1wdy] (active).

`Oc1c(Cl)cc(Cl)cc1-c1[nH]c(Br)c(Br)c1Br`: the 50% inhibitory concentration (IC50) under setting [1] was 2200 nM [protein: Non-Mevalonate Pathway Enzyme IspD from Arabidopsis thaliana, PDB entry 4nal] (active). For `Oc1c(Br)cc(Br)cc1-c1[nH]c(Br)c(Br)c1Br`, the half-maximal inhibitory concentration (IC50) under setting [1] was 1400 nM [protein: Non-Mevalonate Pathway Enzyme IspD from Arabidopsis thaliana, PDB entry 4nak] (active). For `Oc1c(Br)cccc1-c1[nH]c(Br)c(Br)c1Br`, under setting [1], the IC50 is 19000 nM [protein: Non-Mevalonate Pathway Enzyme IspD from Arabidopsis thaliana, PDB entry 4nan] (active). As to `CC(C)C[C@H](NC(=O)[C@H](CO)NC(=O)[C@H](CO)NC(=O)[C@H](CCC(=O)O)NC(=O)[C@H](Cc1ccc(O)cc1)NC(=O)[C@H](Cc1ccc(O)cc1)NC(=O)[C@H](CCCNC(N)N)NC(=O)[C@@H](N)Cc1c[nH]cn1)C(=O)N[C@@H](CCC(=O)O)C(=O)N1CCC[C@H]1C(=O)N[C@@H](Cc1c[nH]c2ccccc12)C(=O)N[C@@H](Cc1ccc(O)cc1)C(=O)N1CCC[C@H]1C(=O)N[C@@H](CC(=O)O)C(=O)O` (H-H[Orn(CH(NH2)2)]YYESSLEPWYPD-OH), under setting [1], the half-inhibitory concentration (IC50) was 120 nM [PDB entry 1jbd] (active). `CC(C)C[C@H](NC(=O)[C@H](CO)NC(=O)[C@H](CO)NC(=O)[C@H](CCC(=O)O)NC(=O)[C@H](Cc1ccc(O)cc1)NC(=O)[C@H](Cc1ccc(O)cc1)NC(=O)[C@H](CCCNC(N)N)NC(=O)[C@@H](N)Cc1c[nH]c2ccccc12)C(=O)N[C@@H](CCC(=O)O)C(=O)N1CCC[C@H]1C(=O)N[C@@H](Cc1ccc(O)cc1)C(=O)N1CCC[C@H]1C(=O)N[C@@H](CC(=O)O)C(=O)O` (H-W[Orn(CH(NH2)2)]YYESSLEPYPD-OH): under setting [1], the IC50 was 2 nM [PDB entry 1haa] (active).

Take `CC(C)C[C@H](NC(=O)[C@H](CO)NC(=O)[C@H](CO)NC(=O)[C@H](CCC(=O)O)NC(=O)[C@H](Cc1ccc(O)cc1)NC(=O)[C@H](Cc1ccc(O)cc1)NC(=O)[C@H](CCCNC(N)N)NC(=O)[C@@H](N)Cc1ccccc1)C(=O)N[C@@H](CCC(=O)O)C(=O)N1CCC[C@H]1C(=O)N[C@@H](Cc1c[nH]c2ccccc12)C(=O)N[C@@H](CC(=O)O)C(=O)N[C@@H](CC(=O)O)C(=O)O` (HELM PEPTIDE1{F.[NC(N)NCCC[C@H](N[*:1])C(=O)[*:2]].Y.Y.E.S.S.L.E.P.W.D.D}$$$$V2.0): the IC50 under setting [1] was 4.9 nM [PDB entry 1rgj] (active). In the case of `C[C@@H]1Oc2ccc(CN3CC=C(c4ccc(Cl)cc4)CC3)cc2NC1=O`, under setting [1], the IC50 was 3 nM [protein: Poly [ADP-ribose] polymerase 1, PDB entry 4l6s] (active). As for `COC(=O)C[C@@H](C)c1n[nH]c2nc(N)[nH]c(=O)c2c1=O`, the IC50 under setting [1] is 376000 nM [protein: Dihydropteroate synthase, PDB entry 4d8a] (active).

Turning to `CCC(CC)Oc1cc(C(=O)O)cc(N)c1NC(C)=O`, the concentration for half-maximal inhibition (IC50) under setting [1] was 8.31 nM [protein: Neuraminidase, PDB entry 4hzz] (active). In the case of `CCc1c(C)nc(-c2ccc(Cl)s2)nc1Nc1ccc(CC(=O)O)cc1`, the IC50 under setting [1] is 32 nM [protein: Catalytic Domain Of Human Phosphodiesterase 4B, PDB entry 4myq] (active). Regarding `CO[C@H](C(=O)O)c1c(C)nc2ccc(Br)cc2c1-c1ccc(Cl)cc1`, the IC50 (protein: HIV-1 Integrase catalytic core domain (A128T, F185K mutation), PDB entry 4jlh) is 4000 nM (active) and the half-maximal inhibitory concentration (IC50) (protein: HIV-1 Integrase, PDB entry 4dmn) was 2300 nM (active).

Consider `Cc1nc2ccccc2c(-c2cc(F)c3c(c2C)CCCO3)c1[C@H](OC(C)(C)C)C(=O)O`, for which, under setting [1], the IC50 is 67 nM [protein: HIV-1 integrase (F185K mutation), PDB entry 4e1n] (active). `Cc1nc(-c2nc3ccc(Cl)cc3[nH]2)c(C)c(-c2ccccc2)c1[C@H](OC(C)(C)C)C(=O)O`: under setting [1], the IC50 was 5.03 nM [protein: Integrase HIV-1 IN CCD F185K/A128T, PDB entry 4o5b] (active).

On to `Cc1ccc(-c2c([C@H](OC(C)(C)C)C(=O)O)c(C)nc3ccccc23)cc1C`, for which the IC50 under setting [1] is 55 nM [protein: HIV-1 Integrase (F185K mutation), PDB entry 4e1m] (active).
